# Article PMC4336329 (PLoS ONE, 2015)
# Out of some 310,000 compounds screened, about 14,000 (4.5%) showed an effect of 50% or more. Effects have a minus sign here. The full list was thinned out, with strong results kept by preference.
# Target: human ether-à-go-go-related gene (hERG) potassium channel (human, UniProt Q12809)
# Assay: primary screen, population patch clamp on CHO cells stably expressing hERG; higher = less effect of the substance
# Method: Briefly, Chinese hamster ovary (CHO) cells stably expressing the hERG channel were dislodged from tissue culture flasks and dispensed into PPC plates. […] During the recording, background leak currents were estimated by a 100 ms step to -80 mV from an initial holding potential of -70 mV and subtracted from the subsequent current measurement. The campaign was conducted in two phases using slight differences in recording protocol. In the first phase, the initial voltage pulse used a 100 ms step to -30 mV from a holding potential of -70 mV, a 2 s conditioning step to +25 mV, and a 2 s test step to -30 mV. During the second phase of the screen, the potential during the conditioning step was raised to +45 mV. In both phases of the campaign, a secondary voltage pulse was applied using the same parameters as the second phase initial pulse. The initial and secondary pulses were applied in the absence of compound, and upon application of 1 μM and 10 μM test concentrations. […]
# 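Note: peak tail current of the secondary pulse compared with the same well before compound.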
# human ether-à-go-go-related gene (hERG) potassium channel, sequence (Q12809 whole entry, looked up): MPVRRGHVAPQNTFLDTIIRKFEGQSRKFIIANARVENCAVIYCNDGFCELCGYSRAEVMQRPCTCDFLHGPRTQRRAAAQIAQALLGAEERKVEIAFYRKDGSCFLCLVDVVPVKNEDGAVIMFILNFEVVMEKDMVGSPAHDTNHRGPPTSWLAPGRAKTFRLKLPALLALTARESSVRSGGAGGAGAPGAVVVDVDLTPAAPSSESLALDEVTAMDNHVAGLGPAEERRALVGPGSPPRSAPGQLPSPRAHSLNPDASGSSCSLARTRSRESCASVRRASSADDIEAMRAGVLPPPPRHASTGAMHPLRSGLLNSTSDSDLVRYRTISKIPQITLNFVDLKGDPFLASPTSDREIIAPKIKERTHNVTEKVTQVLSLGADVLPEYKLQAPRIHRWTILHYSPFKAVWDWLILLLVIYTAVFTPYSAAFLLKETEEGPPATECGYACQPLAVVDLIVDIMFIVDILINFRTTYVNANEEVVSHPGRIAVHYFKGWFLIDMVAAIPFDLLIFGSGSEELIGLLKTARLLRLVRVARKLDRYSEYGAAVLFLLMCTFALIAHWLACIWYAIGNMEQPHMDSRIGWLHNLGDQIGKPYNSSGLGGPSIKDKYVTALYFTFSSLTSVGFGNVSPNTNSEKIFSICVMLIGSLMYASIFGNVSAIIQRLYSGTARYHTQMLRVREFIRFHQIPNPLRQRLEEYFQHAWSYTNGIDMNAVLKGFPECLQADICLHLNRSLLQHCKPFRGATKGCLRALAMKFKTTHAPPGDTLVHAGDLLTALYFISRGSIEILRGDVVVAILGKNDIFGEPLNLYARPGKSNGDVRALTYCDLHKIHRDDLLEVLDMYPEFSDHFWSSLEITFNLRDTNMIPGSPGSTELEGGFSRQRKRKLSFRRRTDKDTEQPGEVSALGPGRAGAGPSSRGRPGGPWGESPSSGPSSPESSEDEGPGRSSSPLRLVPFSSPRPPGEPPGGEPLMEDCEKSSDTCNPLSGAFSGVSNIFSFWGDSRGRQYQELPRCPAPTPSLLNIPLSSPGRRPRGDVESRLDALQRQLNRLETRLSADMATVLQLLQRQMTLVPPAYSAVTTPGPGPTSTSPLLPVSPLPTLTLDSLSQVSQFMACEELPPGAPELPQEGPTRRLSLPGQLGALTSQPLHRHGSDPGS
row,Compound,"hERG current change (%, negative = inhibition) at 10uM [%]"
1,COc1ccc(NC(=O)NCCN2CCN(c3ccc(C)cc3)CC2)c(Cl)c1,-8.96
2,Cc1cc(CN2CCCC(C(=O)Nc3cccc(-n4cccn4)c3)C2)cc(C)c1O (centres unmarked),-42
3,COc1ccc2ccccc2c1-c1sc(Nc2ccccc2)n[n+]1-c1ccc(F)cc1.[Cl-],-57.4
4,COCCCN(C(=S)Nc1cc(C)cc(C)c1)C(C)c1ccncc1 (centres unmarked),-41
5,O=C(Cc1cccs1)NNC(=S)NC(=O)c1ccc(F)c(F)c1,12.2
6,CCOc1ccc(NS(=O)(=O)c2cc(C(=O)N3CCN(C(C)=O)CC3)ccc2Cl)cc1,12.6
7,CN(C)c1cc(NC(=O)CNC(C)(C)CC(C)(C)C)c2ccccc2n1.O=C(O)C(=O)O,-69.9
8,CCC(C)(C)n1nnnc1C(c1ccccc1OC)N1CCSCC1 (centres unmarked),-24.1
9,O=C(CN1CCCC1)NN=C(c1ccccc1)c1ccccc1,-68.3
10,Cc1onc(-c2ccccc2)c1C(=O)OCc1nnc(-c2ccccc2)o1,-15.6
11,CCn1cc(C(=O)NCCCN(CC(C)C)CC(C)C)c(=O)c2cc(S(=O)(=O)N3CCOCC3)ccc21,-11.3
12,Cc1ccc(S(=O)(=O)N2CCN(c3ncnc4c3cnn4-c3ccccc3)CC2)cc1,14.3
13,C=CCC(=O)N(CC)CC1CCCN(CCc2cccc(F)c2)C1 (centres unmarked),-54.2
14,COc1ccc(/C=N/NC(=O)c2ccncc2)cc1OC,15.5
15,Cl.N=c1sccn1CC(=O)N1N=C(c2ccc(Cl)cc2)CC1c1ccco1 (centres unmarked),-79.5
16,O=C(c1ccco1)N1CCN(C(=O)c2oc(=O)c3ccccc3c2-c2ccccc2)CC1,-50.7
17,COC(=O)c1sccc1NC(=S)N1C(C)CCCC1C (centres unmarked),-7.4
18,Cc1nonc1NC(=O)CSc1nc2cc(Cl)ccc2c2c1CCCC2,2.15

row,Compound,"hERG current change (%, negative = inhibition) at 10uM [%]"
1,COc1ccc(CCNC(=S)N(C)C)cc1OC,32.8
2,COc1cccc(-c2nn(-c3ccc(C)cc3)cc2C(=O)N(C)CC(=O)Nc2cccc(F)c2)c1,0.34
3,CC(C)Oc1ccc(C(CC(=O)N(C)CCC#N)c2ccc(F)cc2)cc1 (centres unmarked),-59.2
4,Cc1ccnc(NC(=O)CN(C)S(=O)(=O)c2cccc3nsnc23)c1,7.8
5,O=C(CCN1C(=O)c2ccccc2C1=O)Nc1sc2c(c1C(=O)NCc1ccco1)CCCC2,-13.2
6,CCOC(=O)N1CCN(Cc2nnc(-c3ccccc3Cl)o2)CC1.Cl,11.4
7,N#Cc1ccc(S(=O)(=O)N2CCN(Cc3cccs3)CC2)cc1,-61.2
8,CCCCCCCn1c(=O)c(C(=O)OC)c(N)c2ccccc21,-9
9,CCOC(=O)N1CCC(Nc2c(N3CCN(c4cc(Cl)ccc4C)CC3)c(=O)c2=O)CC1,-80.4
10,Cc1noc(C)c1COc1ccc(C(=O)N2CCN(c3ccccc3O)CC2)cc1,-14.4
11,O=C(c1cc(F)c(F)cc1Cl)N1CCN(c2ncccn2)CC1,16.4
12,CCC(C)(C)n1nnnc1C(c1ccc2ncccc2c1)N1CCN(c2ccc(O)cc2)CC1 (centres unmarked),-31.7
13,Br.N=c1n(CC(=O)c2ccc([N+](=O)[O-])cc2)c2ccccc2n1Cc1ccccc1Cl,-23.6
14,O=[N+]([O-])c1cccc(NC(=S)NCc2ccncc2)c1,0.695
15,CC(=O)NS(=O)(=O)c1ccc(NC(=S)NC(=O)c2ccco2)cc1,2.54
16,CCOC(=O)c1c(CN2CCOCC2)n(C)c2cc(Br)c(O)c(CN(C)C)c12.Cl,-26.6
17,Cc1ccc(S(=O)(=O)NCCC(=O)N2CCN(C/C=C/c3ccccc3)CC2)cc1,-49.5
